Hit rate of the full screen: of about 360,000 compounds, about 1,700 (0.47%) were called active. Cut-off read from the data, not from the text of the source: active = activation above about 15%; inactive = the rest. The full list was thinned out, with actives kept by preference.
Test: counter-screen for M1 agonists: effect in parental CHO-K1 cells (AID 602248);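 note: untransfected CHO-K1 host cells lacking M1 receptor as counterscreen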
Details: Fluo-8 calcium fluorescence, at 3 µM, hits give high values, scaled to maximal ATP response, vehicle zero

| SMILES | activation |
| --- | --- |
| COc1ccc(C(=O)OCC(=O)c2ccc(C)c(S(=O)(=O)N3CCOCC3)c2)cc1OC | 15.7% (active) |
| COc1ccc(CC(=O)NC(C)c2ccc(Cl)c(Cl)c2)cc1S(=O)(=O)N1CCOCC1 (stereo unspecified) | 2.98% (inactive) |
| CC1CCc2[nH]c3ccc(C(=O)N(C)CC(=O)Nc4cccc(F)c4)cc3c2C1 (stereo unspecified) | 2.26% (inactive) |
| CCN1C(=NCC(C)C)N[C@@H](CCc2ccccc2)[C@H](C(=O)NCC(C)C)[C@H]1C | 0.45% (inactive) |
| O=C(NCc1ccco1)c1cccc(-c2ccc3nncn3c2)c1 | 0.29% (inactive) |
| COC(=O)c1cc(C(=O)OCC(=O)Nc2cc(C)on2)cc([N+](=O)[O-])c1 | 0.23% (inactive) |
| O=C(COC(=O)c1cncc(Br)c1)Nc1ccc(S(=O)(=O)N2CCOCC2)cc1 | 0.85% (inactive) |
| CCCOc1ccc(N2CC(C(=O)Nc3ccccn3)CC2=O)cc1 (stereo unspecified) | -0.06% (inactive) |
| CN(C)c1ccc(C(CNC(=O)c2ccc(F)cc2)c2c[nH]c3ccccc23)cc1 (stereo unspecified) | 0.33% (inactive) |
| COc1ccc(C(=O)NNC(=S)NC(=O)c2ccccc2)cc1 | 38.2% (active) |
| O=C(NCCc1ccccn1)c1cc(C(=O)C2CCCCC2)c[nH]1 | 0.74% (inactive) |
| CCN1/C(=C\c2ccc3ccccc3[n+]2CC)Sc2cc(C)ccc21 | 22.8% (active) |
| CCCOCC(O)CC(CC)C(=O)NNC(=S)Nc1ccccc1 (stereo unspecified) | 0.03% (inactive) |
| Cc1ccc(C)c(S(=O)(=O)N2CCN(c3ncnc4sccc34)CC2)c1 | 15.9% (active) |
| CC12CN3CC(C)(CN(C1)C3c1ccc(Cl)cc1Cl)C2=O (stereo unspecified) | -0.45% (inactive) |
| Cn1c(Nc2ccc(F)cc2)nc2cc(-c3ccsc3)sc2c1=O | 1.38% (inactive) |
| O=C(COc1ccccc1[N+](=O)[O-])NC1CC1 | 1.25% (inactive) |
| O=C(COc1ccc(F)cc1Br)NCC1COc2ccccc2O1 (stereo unspecified) | 0.07% (inactive) |
| Cc1ccc(S(=O)(=O)N(C)c2ccc(OCC(=O)NC3=NCCS3)cc2)cc1 | 22.6% (active) |
| CC1C(=O)C(C)C(c2ccc(O)cc2)NC1c1ccc(O)cc1 (stereo unspecified) | 4.02% (inactive) |
| O=C(NCCCN1CCCC1=O)c1cccc(S(=O)(=O)NCc2ccccc2)c1 | 0.5% (inactive) |
| O=C(/C=C(O)/C=C/c1ccc(O)cc1)/C=C/c1ccc(O)cc1 | 46.7% (active) |
| O=S1(=O)CC(N2CCN(Cc3ccccc3F)CC2)CN1Cc1cn(Cc2ccccc2)nn1 (stereo unspecified) | 0.46% (inactive) |

| SMILES | activation |
| --- | --- |
| COc1ccccc1N1CCN(C(=O)c2cn(-c3ccccc3)nc2-c2cccnc2)CC1 | 4.25% (inactive) |
| Cc1ccc(Oc2cc(NC(=O)CCCn3nc(C)c([N+](=O)[O-])c3C)cc([N+](=O)[O-])c2)cc1 | 0.22% (inactive) |
| COc1cncc(-c2cnc3sc(NCCc4ccccn4)nn23)c1 | 0.67% (inactive) |
| O=C1Nc2ccccc2NC(c2ccc3c(c2)OCO3)=C1N(Cc1ccc(F)cc1)C(=O)c1ccco1 | 1.41% (inactive) |
| COC(=O)c1cnc(Nc2cc(C)ccc2OC)c2ccccc12 | 1.12% (inactive) |
| CC(C(=O)N1CCc2ccccc21)N(C)CC(=O)Nc1ccc(F)cc1 (stereo unspecified) | 1.77% (inactive) |
| NC(=O)C1=C[C@@H](c2csc3ccccc23)C[C@@H](OCc2ccc(CO)cc2)O1 | 5.09% (inactive) |
| CCOC(=O)[C@H]1[C@H]2COc3ccc(Cl)cc3[C@@H]2N2C(=O)c3cc(C)ccc3NC(=O)[C@@]12C | -0.51% (inactive) |
| COC(=O)c1ccc(SCc2ccccc2)nc1 | -0.21% (inactive) |
| O=C(Nc1ccccc1)c1ccc2nsnc2c1 | -0.09% (inactive) |
| O=C(CCc1ccccc1)Nc1nn[nH]n1 | 1.57% (inactive) |
| c1ccc2c(c1)OCC(CNc1ncnc3nc[nH]c13)O2 (stereo unspecified) | 109% (active) |
| CC(C)(C)C(=O)NNC(=O)c1ccc(Oc2cc(Cl)cc(Cl)c2)o1 | 0.25% (inactive) |
| O=C(c1ccc(=O)[nH]c1)N(Cc1ccco1)C1(C(=O)NC2CCCCC2)CCCCC1 | 0.04% (inactive) |
| COc1ccc(C(=O)CSc2nnnn2C)c(OC)c1 | -0.15% (inactive) |
| O=C(Cn1ccc([N+](=O)[O-])n1)NCc1cccs1 | 0.12% (inactive) |
| Cc1c(Cl)c([N+](=O)[O-])nn1Cc1ccc(C(=O)N/N=C\c2cc(Cl)ccc2O)o1 | 19.9% (active) |
| COC(=O)[C@@H]1C[C@@]2(O)[C@H](O)[C@H](O)[C@H](O)C[C@H]2N1Cc1ccc(C)s1 | 0.11% (inactive) |
| COc1ccc(C(=O)OCC(=O)Nc2cccc(C(C)=O)c2)cc1OC | 2.14% (inactive) |
| CCC1(C)Cc2c(sc3nc(SC)[nH]c(=O)c23)CO1 (stereo unspecified) | 18.7% (active) |
| COc1ccc(Br)cc1CN(C)CC(=O)Nc1cc([N+](=O)[O-])ccc1OC | 0.64% (inactive) |
| CSc1ncccc1C(=O)Nc1nc2ccc(F)cc2s1 | 3.35% (inactive) |
| CN(C)CCCCCN(C)Cc1cc2ccccc2o1 | 0% (inactive) |

| SMILES | activation |
| --- | --- |
| CC(=O)Nc1ccc(NC(=S)NC(=O)c2ccc([N+](=O)[O-])c(C)c2)cc1 | 1.35% (inactive) |
| Cc1ccc(S(=O)(=O)N2CCCC(C(=O)N3CCN(C)CC3)C2)cc1 (stereo unspecified) | 1.9% (inactive) |
| COc1cccc(CNc2nc(NCc3cccs3)nc3ccsc23)c1 | 24.7% (active) |
| N#C/C(=C\c1ccc(N2CCOCC2)o1)C(=O)N1CCOCC1 | 4.52% (inactive) |
| COc1cccc2c1C(=O)c1c(O)c3c(c(O)c1C2=O)CC(O)(C(C)=NNC(=O)c1ccc(Cl)c(Cl)c1)CC3OC1CC(N)C(O)C(C)O1 (stereo unspecified) | 7.82% (inactive) |
| OCC1(Cc2ccccc2C(F)(F)F)CCN(Cc2ccncc2)CC1 | 1.74% (inactive) |
| Nc1ccc2[nH]c(=S)sc2c1 | 0.51% (inactive) |
| CC(O)CNCCOc1cccc(Oc2ccccc2)c1 (stereo unspecified) | 1.52% (inactive) |
| O=S(=O)(Nc1ccccc1)c1ccc(NS(=O)(=O)c2cccs2)cc1 | 1.02% (inactive) |
| Cc1c(Cl)cccc1NC(=S)N(Cc1ccccc1)Cc1cccnc1 | 0.16% (inactive) |
| COc1ccccc1CNc1nc(Nc2ccccc2Cl)c2sccc2n1 | 7.11% (inactive) |
| COC(=O)c1ccc(CSc2ccc3nnc(-c4ccccc4)n3n2)o1 | 2.77% (inactive) |
| O=C(CNCc1ccc(Cl)cc1)Nc1cccc(C(=O)O)c1 | 18.2% (active) |
| COc1ccc(NC(=O)CSc2ccc(-c3ccco3)nn2)c(OC)c1 | 0.21% (inactive) |
| Cc1nc2cc(C(F)(F)F)ccc2n1CCNc1nc(-c2cc(Cl)c(N)c(Cl)c2)cs1 | -0.4% (inactive) |
| C=CCSc1nsc(NC(=O)Nc2cccc(C(C)=O)c2)n1 | 15.8% (active) |
| CN(C(=O)CN(CCO)CC(=O)N(C)C(C)(C)Cc1ccccc1)C(C)(C)Cc1ccccc1 | 30.2% (active) |
| O=C(Nc1ccc(Cl)cc1)Nc1ccc(Oc2cccnc2)nc1 | 15.9% (active) |
| Cc1c(C(=O)NCc2ccc(C#N)cc2)sc(=O)n1Cc1ccc(C(=O)N(C)C)cc1 | -0.19% (inactive) |
| O=S1(=O)CC(N2CCN(CCO)CC2)CN1C1CCCC1 (stereo unspecified) | 0.24% (inactive) |
| COc1cc(C(=O)NCc2ccc3c(c2)cc(C)n3C)cc(OC)c1OC | -0.48% (inactive) |
| CCC(=O)c1cc(F)ccc1OCC(=O)Nc1ccc2c(c1)OCCO2 | 0.59% (inactive) |
| Cc1ccc(CN(Cc2cccnc2)C(=S)Nc2cccc(Cl)c2C)cc1 | 0.06% (inactive) |

| SMILES | activation |
| --- | --- |
| CC(=O)c1c(C)[nH]c(C(=O)OCC(=O)Nc2c(C)n(C)n(-c3ccccc3)c2=O)c1C | 0.66% (inactive) |
| CCOC(=O)C(C)Sc1nnc(CSc2nc3nc(C)cc(C)n3n2)o1 (stereo unspecified) | 1.72% (inactive) |
| Cc1ccc(C(=O)OCC(=O)N2CCCCCC2)cc1S(=O)(=O)N1CCOCC1 | 0.59% (inactive) |
| COc1cccc(N2CCN(C(=O)C3CCCN(S(=O)(=O)c4cnc[nH]4)C3)CC2)c1 (stereo unspecified) | 0.46% (inactive) |
| CCCCC(CC)CNC(=O)C(=O)C1C(=O)Nc2ccccc21 (stereo unspecified) | -0.65% (inactive) |
| CN(C(=O)COC(=O)c1ccc(Br)o1)c1c(N)n(Cc2ccccc2)c(=O)[nH]c1=O | 2.4% (inactive) |
| O=C(NCc1ccccc1)C1CCCN(S(=O)(=O)c2cccs2)C1 (stereo unspecified) | 0.58% (inactive) |
| CC(=O)OC1CCC2(C)C(=CCC3C4CC(=O)N(O)C(=O)C4(C)CCC32)C1 (stereo unspecified) | 0.34% (inactive) |
| O=C(O)CCCC(=O)Nc1ccc(Oc2cccc(C(F)(F)F)c2)nc1 | 0.38% (inactive) |
| O=C(NC1CC1)C1=C[C@H](c2c[nH]c3ccccc23)C[C@H](OCc2ccc(CO)cc2)O1 | -0.26% (inactive) |
| O=C(CN1C(=O)CSC1=O)N1CCCC(Nc2ccc(F)cc2)C1 (stereo unspecified) | 1.24% (inactive) |
| Cc1ccc(N)cc1-n1c(C)ccc1C | 0.3% (inactive) |
| CCN(CC)c1ccc2oc(=O)c(C)nc2c1 | 28.8% (active) |
| COc1ccccc1S(=O)(=O)c1c(C)cc(C)[nH]c1=O | 0.65% (inactive) |
| Cc1ccc(NC(=O)COC(=O)CCc2nc3ccccc3n2-c2ccccc2)c(C)c1 | -0.22% (inactive) |
| COc1ccc(Br)cc1CN(C)CC(=O)Nc1cc(Cl)cc(Cl)c1 | 18.5% (active) |
| Cc1ccc(S(=O)(=O)Nc2nc(CN3CCOCC3)nc3sc(C)c(C)c23)cc1 | 0.12% (inactive) |
| CN1CCN(CCNC(=O)Nc2ccc([N+](=O)[O-])cc2)CC1 | 0.55% (inactive) |
| CCN1CCC(=NNC(=O)c2ccc(C)c([N+](=O)[O-])c2)CC1 | 0.82% (inactive) |
| O=C(CSc1ccc(-c2ccco2)nn1)Nc1cccc(F)c1 | 16.7% (active) |
| CCOC(=O)[C@]12CCC=C1N(Cc1cccc3ccccc13)C(=O)[C@H](CC(=O)NCc1cccc(C(F)(F)F)c1)C2 | 0.16% (inactive) |
| COC(=O)COc1ccc2c(=O)c(Oc3ccccc3Br)coc2c1 | 0.1% (inactive) |
